Source: PubChem BioAssay AID1159580 (chemical genetic matrix, 2015)
Hit rate of the full screen: of about 5,500 compounds, about 2,000 (36%) were called active. About 18% were inconclusive and are not listed. Cut-off read from the data, not from the text of the source: active = normalized growth mostly below about 0.91 (no sharp cut-off); inconclusive = no clear call, values can overlap the other calls; inactive = mostly above about 0.92. The list shows a part of the results.

Assay: chemical genetic growth profiling, strain panel (AID 1159580);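 note: tested at 20 µM; growth read once vehicle control cultures reached saturation at 30 °C; 1 = growth at the plate median or of vehicle wells; lower values mean less growth of the strain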
Conditions: S. cerevisiae deletion strains, growth OD
[1] = locus YHR030C, strain SLT2, stronger effect = lower value

Measured: normalized growth

NCCNCCNCCN
inactive: locus YAL021C, strain ccr4, stronger effect = lower value 0.984 | locus YAL026C, strain drs2, stronger effect = lower value 1.01 | locus YAL030W, strain snc1, stronger effect = lower value 0.998 | locus YBL061C, strain skt5, stronger effect = lower value 1 | locus YBR009C, strain hhf1, stronger effect = lower value 1.01 | locus YBR023C, strain chs3, stronger effect = lower value 1.01 | locus YBR171W, strain sec66, stronger effect = lower value 1 | locus YBR231C, strain swc5, stronger effect = lower value 0.992 | locus YBR279W, strain paf1, stronger effect = lower value 0.999 | locus YCL011C, strain gbp2, stronger effect = lower value 0.992 | locus YCL016C, strain dcc1, stronger effect = lower value 1 | locus YCL061C, strain MRC1, stronger effect = lower value 0.986 | locus YCL069W, strain vba3, stronger effect = lower value 0.995 | locus YCR088W, strain abp1, stronger effect = lower value 1 | locus YDL005C, strain med2, stronger effect = lower value 1.01 | locus YDL040C, strain nat1, stronger effect = lower value 1 | locus YDR001C, strain nth1, stronger effect = lower value 0.99 | locus YDR069C, strain doa4, stronger effect = lower value 1 | locus YDR137W, strain rgp1, stronger effect = lower value 1 | locus YDR159W, strain sac3, stronger effect = lower value 0.996 | locus YDR195W, strain ref2 0.982 | locus YDR297W, strain sur2, stronger effect = lower value 0.995 | locus YDR334W, strain swr1, stronger effect = lower value 1 | locus YDR335W, strain msn5, stronger effect = lower value 0.998 | locus YDR392W, strain spt3, stronger effect = lower value 1.01 | locus YEL003W, strain gim4, stronger effect = lower value 0.999 | locus YEL037C, strain rad23, stronger effect = lower value 0.994 | locus YEL061C, strain CIN8 (second series), stronger effect = lower value 0.998 | locus YER015W, strain faa2, stronger effect = lower value 0.991 | locus YER016W, strain bim1, stronger effect = lower value 1 | locus YER111C, strain swi4, stronger effect = lower value 1 | locus YER155C, strain BEM2 (second series), stronger effect = lower value 1.04 | locus YFR010W, strain ubp6, stronger effect = lower value 0.998 | locus YGL167C, strain pmr1, stronger effect = lower value 0.998 | locus YGL173C, strain kem1, stronger effect = lower value 1.01 | locus YGL227W, strain vid30, stronger effect = lower value 1 | locus YGL240W, strain doc1, stronger effect = lower value 1.02 | locus YGL253W, strain hxk2, stronger effect = lower value 0.994 | locus YHR013C, strain ard1, stronger effect = lower value 1 | locus YHR027C, strain rpn1, stronger effect = lower value 1 | [1] 1.02 | locus YHR079C, strain IRE1, stronger effect = lower value 1.02 | locus YHR142W, strain chs7, stronger effect = lower value 0.961 | locus YJL092W, strain hpr5, stronger effect = lower value 0.999 | locus YJL095W, strain BCK1 (second series), stronger effect = lower value 0.995 | locus YJL095W, strain BCK1, stronger effect = lower value 0.989 | locus YJL115W, strain asf1, stronger effect = lower value 1.01 | locus YJL129C, strain trk1, stronger effect = lower value 0.991 | locus YJL154C, strain vps35, stronger effect = lower value 1 | locus YJL164C, strain tpk1, stronger effect = lower value 0.997 | locus YJL166W, strain qcr8, stronger effect = lower value 0.994 | locus YJL187C, strain SWE1, stronger effect = lower value 1 | locus YJR066W, strain TOR1, stronger effect = lower value 0.955 | locus YKL160W, strain elf1, stronger effect = lower value 0.987 | locus YKR026C, strain gcn3, stronger effect = lower value 0.993 | locus YKR091W, strain srl3, stronger effect = lower value 0.991 | locus YLL001W, strain dnm1, stronger effect = lower value 0.997 | locus YLL026W, stronger effect = lower value 1.01 | locus YLL041C, strain sdh2, stronger effect = lower value 0.997 | locus YLR027C, strain aat2, stronger effect = lower value 1 | locus YLR113W, strain HOG1, stronger effect = lower value 0.976 | locus YLR221C, strain rsa3, stronger effect = lower value 0.984 | locus YLR258W, strain gsy2, stronger effect = lower value 1.01 | locus YLR262C, strain YPT6 (second series), stronger effect = lower value 0.985 | locus YLR320W, strain mms22, stronger effect = lower value 1 | locus YLR342W, strain FKS1, stronger effect = lower value 1 | locus YLR357W, strain rsc2, stronger effect = lower value 1.02 | locus YLR370C, strain arc18, stronger effect = lower value 0.995 | locus YLR384C, strain iki3, stronger effect = lower value 0.999 | locus YML120C, strain ndi1, stronger effect = lower value 0.991 | locus YMR058W, strain fet3, stronger effect = lower value 1 | locus YMR125W, strain sto1, stronger effect = lower value 1.01 | locus YMR129W, stronger effect = lower value 0.997 | locus YMR205C, strain PFK2, stronger effect = lower value 1.02 | locus YMR231W, strain pep5, stronger effect = lower value 1 | locus YNL071W, strain lat1, stronger effect = lower value 1.01 | locus YNL183C, strain NPR1, stronger effect = lower value 0.946 | locus YNL209W, strain ssb2, stronger effect = lower value 0.998 | locus YNL248C, strain rpa49, stronger effect = lower value 0.975 | locus YNL322C, strain KRE1 (second series), stronger effect = lower value 1 | locus YNR049C, strain mso1, stronger effect = lower value 0.993 | locus YOR001W, strain rrp6, stronger effect = lower value 0.988 | locus YOR070C, strain gyp1, stronger effect = lower value 1 | locus YOR080W, strain dia2, stronger effect = lower value 1 | locus YOR083W, strain WHI5, stronger effect = lower value 0.985 | locus YOR106W, strain vam3, stronger effect = lower value 0.986 | locus YOR231W, strain MKK1, stronger effect = lower value 0.995 | locus YOR265W, strain rbl2, stronger effect = lower value 0.996 | locus YOR270C, strain vph1, stronger effect = lower value 0.937 | locus YOR290C, strain snf2, stronger effect = lower value 1 | locus YPL051W, strain arl3, stronger effect = lower value 0.997 | locus YPL078C, strain atp4, stronger effect = lower value 0.992 | locus YPL106C, strain sse1, stronger effect = lower value 1.02 | locus YPL240C, strain hsp82, stronger effect = lower value 0.977 | locus YPL256C, strain CLN2, stronger effect = lower value 1.01

COc1cc(/C=C2/SC(=S)NC2=O)cc(OC)c1OC
active: locus YAL013W, strain DEP1, stronger effect = lower value 0.915 | locus YBR229C, strain ROT2, stronger effect = lower value 0.894 | locus YDL101C, strain DUN1, stronger effect = lower value 0.865 | locus YGR078C, strain PAC10, stronger effect = lower value 0.877 | locus YJR075W, strain HOC1, stronger effect = lower value 0.822 | locus YLR039C, strain RIC1, stronger effect = lower value 0.725 | locus YLR058C, strain SHM2 (second series), stronger effect = lower value 0.919 | locus YLR262C, strain YPT6, stronger effect = lower value 0.73 | locus YMR219W, strain ESC1, stronger effect = lower value 0.926 | locus YMR263W, strain SAP30, stronger effect = lower value 0.901 | locus YNL153C, strain GIM3, stronger effect = lower value 0.92 | locus YNL322C, strain KRE1, stronger effect = lower value 0.926
inactive: locus YDR150W, strain NUM1, stronger effect = lower value 0.897 | locus YEL061C, strain CIN8, stronger effect = lower value 0.977 | [1] 0.87 | locus YHR087W, strain rtc3, stronger effect = lower value 0.911 | locus YJR043C, strain POL32, stronger effect = lower value 0.948 | locus YLR085C, strain ARP6, stronger effect = lower value 0.845 | locus YML094W, strain GIM5, stronger effect = lower value 0.969 | locus YMR307W, strain GAS1, stronger effect = lower value 0.887 | locus YNL128W, strain TEP1, stronger effect = lower value 0.977 | locus YNL298W, strain CLA4 (second series), stronger effect = lower value 0.912 | locus YNR030W, strain Alg12, stronger effect = lower value 0.922 | locus YPL055C, strain LGE1, stronger effect = lower value 0.881 | locus YPL241C, strain CIN2, stronger effect = lower value 0.885 | locus YPR135W, strain CTF4, stronger effect = lower value 0.809
